Results on 68 compounds are retold here after article PMC4552634, “A New Set of Chemical Starting Points with Plasmodium falciparum Transmission-Blocking Potential for Antimalarial Drug Discovery” (PLoS ONE, 2015).

Each structure is given as a SMILES string. About 3,200 (25%) of roughly 13,000 compounds showed an effect of 50% or more. This is one part of the list.

For this experiment, the system named is P. falciparum stage V gametocytes. Further details: BacTiter-Glo ATP luminescence viability of purified stage V gametocytes in 384-well plates, per cent inhibition versus DMSO. The settings on record: 48 h, 5 µM; inhibitor.
One may read the % Inhibition as the relative decrease from the control value, in per cent. For `O=C(Nc1ccc(Cn2ncc(N3CCCNCC3)c(Cl)c2=O)cc1)Nc1ccc(C(F)(F)F)cc1` [TCMDC-133328], the “% Inhibition” value came to -22.6%.

Turning to `NC(N)=NC(=O)Nc1cc(Cl)c(Cl)c(C(F)(F)F)c1` [TCMDC-137511], the “% Inhibition” value is -11.78%.

`CC(=O)c1cc(N2CCCC2)ccc1N` [TCMDC-125017]: the “% Inhibition” value was -63.54%.

`CCN(CCCN1CCCCC1)c1cc(C)nc(Nc2ccc(F)c(C(F)(F)F)c2)n1` [TCMDC-132433]: the “% Inhibition” value is 31.89%.

Turning to `c1ccc(Cn2nnnc2-c2cccc(Nc3ccnc4cc(-c5nccs5)ccc34)c2)cc1` [TCMDC-138337], the “% Inhibition” value is 1.923%.

Regarding `CCOC(=O)CCCc1cc(NC2CCN(C)CC2)nc(Nc2ccc(C)cc2)n1` [TCMDC-134016], the “% Inhibition” value is on record as -52.81%.

Turning to `O=C(Nc1ccon1)c1cc(-c2cccnc2)nc2ccc(Br)cc12` [TCMDC-125217], the “% Inhibition” value is -5.67%.

As to `Nc1ccc2[nH]cc(C3CCN(CC4CCN(C(=O)/C=C/c5ccc(Cl)c(Cl)c5)CC4)CC3)c2n1` [TCMDC-140061], the “% Inhibition” value is reported as 100.1%.

For the compound `O=C(/C=C/c1ccc(Cl)c(Cl)c1)NCC1CCCC(CN2CCC(c3c[nH]c4ccccc34)CC2)C1` (centres unmarked) [TCMDC-139490], the “% Inhibition” value is listed as -31.4%.

`O=C(NC1CCN(CCCc2ccccc2)CC1)c1ccc(-c2cccc(C(F)(F)F)c2)s1` [TCMDC-134323]: the “% Inhibition” value is recorded as -38.84%.

For `CC(C)c1ccc(NC(=O)c2ccc(C(=O)NC3CCN(Cc4ccsc4)C3)cc2)cc1` (centres unmarked) [TCMDC-136745], the “% Inhibition” value is -11.55%.

Regarding `CN(C)c1ccc(-c2ccc(C(=O)NC3CCN(Cc4ccccc4F)CC3)s2)cc1` [TCMDC-134368], the “% Inhibition” value is on record as -72.91%.

For the compound `Cc1ccc(Cn2c(N3CCC(C(=O)NCc4ccccn4)CC3)nc3ccccc32)cc1` [TCMDC-125442], the “% Inhibition” value is 35.66%.

In the case of `CCOc1ccccc1N1CCN(CCCNC(=O)/C(=C/C=C/c2cc3cc(Cl)c(Cl)cc3[nH]2)OC)CC1` [TCMDC-139176], the “% Inhibition” value is listed as 6.847%.

In the case of `O=C(CCC1CCCCC1)NCCNc1cccc2ccccc12` [TCMDC-124017], the “% Inhibition” value is 107.9%.

Consider `COc1ccc2nccc(N3C[C@H]4C[C@@H]3CN4CCNCc3ccc4c(n3)NC(=O)CS4)c2n1` [TCMDC-134685], for which the “% Inhibition” value turned out to be 4.783%.

For the compound `CCOC(=O)c1[nH]c2ccc(F)cc2c1NC(=O)CN1CCN(c2cccc(C(F)(F)F)c2)CC1` [TCMDC-124048], the “% Inhibition” value is given as -41.18%.

For the compound `COc1ccc(-c2cc(C(=O)N[C@@H](CC3CCCCC3)C(=O)NCCN3CCCC3)ccc2O)cc1` [TCMDC-140802], the “% Inhibition” value is 56.09%.

For the compound `COc1cc(-c2nc(-c3ccccc3)c(-c3ccccc3)[nH]2)ccc1OCCN(C)C` [TCMDC-137716], the “% Inhibition” value is reported as -85.41%.

`COc1ccc2nccc([C@@H](O)CN3CCC(NC(=O)C(c4cc5ccccc5o4)N4CCC(Cc5ccccc5)CC4)CC3)c2c1` (stereo partly drawn) [TCMDC-140997]: the “% Inhibition” value is 26.99%.

`COc1ccc(N2CCN(CCCN3CCN(C(=O)c4ccc(/C=C/c5ccc(Cl)c(Cl)c5)cc4)CC3)CC2)c(OC)c1` [TCMDC-138215]: the “% Inhibition” value amounted to -35.25%.

As to `N#Cc1ccc(CN2CCC(Oc3ccc(NC(=O)c4ccco4)cc3Cl)C2)cc1` (stereo not drawn) [TCMDC-133963], the “% Inhibition” value is 28.15%.

Take `O=C1Nc2cccc3c2C1(CCCN1CCC(c2c[nH]c4cc(C(F)(F)F)ccc24)CC1)CCC3` (stereo not drawn) [TCMDC-140464]: the “% Inhibition” value was 106.4%.

Turning to `c1ccc(CNc2nc(NCCc3cnc[nH]3)nc(NCc3cccc4ccccc34)n2)cc1` [TCMDC-139737], the “% Inhibition” value is on record as 1.176%.

As to `CC1CN(c2cnn(C/C=C/c3ccc(NC(=O)c4ccc5nonc5c4)cc3)c(=O)c2Cl)CC(C)N1` (centres unmarked) [TCMDC-132468], the “% Inhibition” value came out at 104.2%.

In the case of `CCOc1ccc(C(=O)Nc2cc(Br)c3c(c2)CNCC3)cc1Cl` [TCMDC-139730], the “% Inhibition” value is 27.05%.

As for `O=C(CCn1c2ccccc2c2ccccc21)NN=Cc1ccco1` [TCMDC-125735], the “% Inhibition” value is listed as -6.333%.

In the case of `CCCC(C)Nc1nc(C)cc(N[C@@H](Cc2ccccc2)C(=O)NCc2cccc(F)c2)n1` (some centres unmarked) [TCMDC-134764], the “% Inhibition” value is reported as -38.43%.

In the case of `CN(Cc1cc(C(F)(F)F)cc(C(F)(F)F)c1)C(=O)C1CNCC1c1ccc(F)cc1` (centres unmarked) [TCMDC-137553], the “% Inhibition” value is given as 10.31%.

`O=C(O)C(F)(F)F.c1ccc2[nH]c(-c3ccc(-c4ccc(CN5CCN(CCN6CCOCC6)CC5)cc4)cc3)nc2c1` [TCMDC-133928]: the “% Inhibition” value is -28.02%.

As to `CCN(CC)CCNC(=O)c1ccc(NC(=O)c2oc3c(Cl)cccc3c2C)cc1` [TCMDC-125463], the “% Inhibition” value is on record as 22.65%.

Consider `COc1ccc(NC(=O)Nc2cccc(-c3ccc(-c4nc5ccc(C(F)(F)F)cc5[nH]4)cc3)c2)cc1` [TCMDC-133244], for which the “% Inhibition” value stood at -27.48%.

`NC(=O)c1cccc(C(=O)Nc2cccc(-c3csc(-c4nc5ccccc5[nH]4)c3)c2)c1` [TCMDC-132399]: the “% Inhibition” value came out at -9.606%.

`Cc1cccc2c3c([nH]c12)C1(CCN(Cc2ccccc2)CC1)NC(C(=O)NCc1ccccc1)C3` (stereo not drawn) [TCMDC-141244]: the “% Inhibition” value is given as -26.21%.

For `COc1ccc(CN(C)CCCOc2ccc(NC(=O)c3cccc4c(=O)c5cccc(F)c5[nH]c34)cc2)cc1OC` [TCMDC-131846], the “% Inhibition” value turned out to be 60.98%.

As to `Cc1nc(N)nc(N)c1OCCCOc1ccccc1Br` [TCMDC-131364], the “% Inhibition” value was -0.5645%.

With `O=C(Nc1cccc(Cl)c1)c1cc2ccccc2cc1O` [TCMDC-124171], the “% Inhibition” value was 9.946%.

Take `Cc1cc(C(F)(F)F)n2nc(C(=O)N(Cc3cncn3Cc3cccc(F)c3)CC3CC3)cc2n1` [TCMDC-132460]: the “% Inhibition” value is on record as 0.2406%.

For the compound `CN(Cc1ccccc1)C1CCCN(c2cc(NC(=O)c3ccc(F)cc3)ccn2)C1` (centres unmarked) [TCMDC-135021], the “% Inhibition” value is given as -22.03%.

Regarding `CCCc1cn2c3c(cc(C(=O)N[C@@H](Cc4ccccc4)[C@H](O)CNC4CCOCC4)cc13)N(CC)S(=O)(=O)CC2` [TCMDC-135774], the “% Inhibition” value is listed as 46.67%.

With `Cc1nc(N)nc(N)c1-c1ccc(Br)cc1` [TCMDC-137374], the “% Inhibition” value is recorded as -63.84%.

Regarding `O=C(Nc1nc(-c2ccccn2)cs1)c1ccccc1COc1ccccc1` [TCMDC-125336], the “% Inhibition” value is 64.14%.

In the case of `COc1ccc(CNCc2ccccc2)cc1-c1cccc(S(=O)(=O)NCCN2CCCC2)c1` [TCMDC-132268], the “% Inhibition” value stood at 57.83%.

On to `Cc1nc(-c2cccc(Nc3nccc(NCC(O)c4cccc(C(F)(F)F)c4)n3)c2)cs1` (stereo not drawn) [TCMDC-136581], for which the “% Inhibition” value is -55.32%.

With `Cc1cc(N[C@@H](Cc2ccccc2)C(=O)NCc2cccs2)nc(Nc2ccccc2)n1` [TCMDC-134734], the “% Inhibition” value is on record as -21.51%.

Turning to `CC(=O)Nc1cccc(C(=O)Nc2ccc(-c3ccc(-c4nc5cccc(C)c5[nH]4)s3)cc2)c1` [TCMDC-132143], the “% Inhibition” value is -2.133%.

On to `CC(C)Nc1nc(NCCc2cnc[nH]2)nc(Nc2ccc(Oc3ccccc3)cc2)n1` [TCMDC-139746], for which the “% Inhibition” value was -7.765%.

With `CC(C)C[C@@H]1C(=O)N[C@H](C2Cc3ccccc3C2)C(=O)N1[C@@H](C(=O)O)c1ccc(F)cc1F` [TCMDC-138777], the “% Inhibition” value is recorded as -24.68%.

Consider `CC[C@H](C)CNC(=O)c1ccnc(-c2cccc(CN3CCC(N4CCCC4)CC3)c2)c1` [TCMDC-134244], for which the “% Inhibition” value is listed as 20.81%.

For the compound `CC(=O)Nc1ncc(C(=O)Nc2cccc(-c3cccc(-c4nc5ccc(C(F)(F)F)cc5[nH]4)c3)c2)s1` [TCMDC-136918], the “% Inhibition” value is reported as 17.49%.

Turning to `O=C(NCc1ccc(Cl)c(Cl)c1)c1ccc(-c2nc3ccc(F)cc3[nH]2)cc1` [TCMDC-140448], the “% Inhibition” value was -30.61%.

As to `CCOC(=O)c1cccc(NC(=O)Nc2cc(C)nc3ccccc23)c1` [TCMDC-138957], the “% Inhibition” value is given as -2.163%.

On to `COc1ccc2nccc([C@@H](O)CN3CCC(NCc4ccc5c(n4)NCCC5)CC3)c2c1` [TCMDC-141460], for which the “% Inhibition” value is 44.65%.

In the case of `CCOc1cccc(C(=O)Nc2nonc2-c2ccc(OC)c(OC)c2)c1` [TCMDC-125179], the “% Inhibition” value was 47.83%.

Take `Cc1c(-c2cccc(C(C)(C)NCCCN3CCCCC3)c2)cnc(N)c1C` [TCMDC-138284]: the “% Inhibition” value worked out at 76.27%.

On to `CCOc1cc(C(=O)Nc2ccc3nc(N(CC)CC)cc(C)c3c2)cc(OCC)c1OCC` [TCMDC-124008], for which the “% Inhibition” value is given as -7.565%.

As to `COC(=O)[C@@H](NC(=O)[C@H](Cc1ccc(OC)c(OC)c1)Nc1ccc(C#N)c2ccccc12)c1ccc(O)cc1` [TCMDC-136637], the “% Inhibition” value worked out at 53.18%.

`CCNc1cc(C(=O)N[C@@H](Cc2ccoc2)[C@H](O)CNC(C)CCCC(C)C)cc(N2CCCCS2(=O)=O)c1` (some centres unmarked) [TCMDC-135411]: the “% Inhibition” value is listed as 37.57%.

On to `CC(=O)N1CCC(C(=O)Nc2ccc(-c3cccc(-c4nc5ccc(C(F)(F)F)cc5[nH]4)c3)cc2)CC1` [TCMDC-132166], for which the “% Inhibition” value is recorded as -13.72%.

For `CC[C@H]1CN2CC[C@H]1C[C@H]2[C@H](O)c1cc(-c2ccc(F)cc2)nc2ccc(OC)cc12` [TCMDC-141195], the “% Inhibition” value came to 81.45%.

As to `Cc1ccccc1C1CCN(C2CCC(NC(=O)c3cc(-c4ccccc4)oc3C)CC2)CC1` (centres unmarked) [TCMDC-134112], the “% Inhibition” value was determined as -36.13%.

As to `O=C(COC(=O)c1cccc(S(=O)(=O)N2CCc3ccccc32)c1)NNC(=O)c1cccs1` [TCMDC-124334], the “% Inhibition” value was found to be 26.4%.

In the case of `O=C(Nc1ccc(Cl)c(Cl)c1)N1CCc2ccc(OCCCN3CCCCC3)cc2CC1` [TCMDC-141755], the “% Inhibition” value stood at 13.17%.

For the compound `CN1CCN(CC(=O)Nc2cccc(-c3cccc(-c4nc5ccc(F)cc5[nH]4)c3)c2)CC1` [TCMDC-136974], the “% Inhibition” value worked out at 72.37%.

For `Cc1ccc2nc(C)n(C3CCN(C(=O)Cc4ccccc4C)CC3)c2c1` [TCMDC-124795], the “% Inhibition” value amounted to 76.45%.

Turning to `O=C(/C=C/c1ccc(-c2ccccc2)cc1)NCCCCCN1CCC(c2c[nH]c3ccccc23)CC1` [TCMDC-139210], the “% Inhibition” value came out at 111.8%.

On to `CCCCCN1CCN(Cc2cccc(NC(=O)c3ccc(Cl)c(Cl)c3)c2)CC1` [TCMDC-134616], for which the “% Inhibition” value was determined as -65.82%.

As to `COCc1cc(C)nc2sc(C(=O)Nc3cc(C(C)(C)C)ccc3O)c(N)c12` [TCMDC-125131], the “% Inhibition” value turned out to be 1.168%.
